Compound activity as filed in PubChem.
Sampled rows, rich in hits. Any-hit rate of the full collection: about 6.9%.
Beta cell apopt: inhibitors of cytokine-induced beta cell apoptosis, primary screen, luminescence. INS-1E cytokine-induced death, ATP luminescence, 48 h; percent of positive-control rescue, neutral wells zero. protection from apoptosis, % (test concentration not listed). 0.8% of 300,000 active. AID 435005, 2010;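 active = Every replicate reaches about 75%, or at least half do and their mean reaches it too, limit read from the data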;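 note: 0% = cytokine-treated negative control wells and 100% = positive control rescue; higher means more ATP so stronger rescue from cytokine killing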
Mdm2 MdmX PPI: inhibitors of human Mdm2-MdmX association, primary screen, cell-based, luminescence, split luciferase, SaOS-2, uHTS; AID 485346, 2010; inhibition, % at 8 µM; SaOS-2 split-luciferase Mdm2/MdmX complementation; 3% of 330,000 active;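 active = inhibition of at least 50% at 8 µM in the primary screen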
SKKanGAS inh: S. pyogenes SKKanGAS growth inhibitors in kanamycin, primary screen, streptokinase expression inhibitor project, SKKanGAS strain, BacTiter-Glo luminescence; 6 h; 1.3% of 300,000 active; inhibition, % at 7.5 µM;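 active = mean replicate score, as percent of positive control median, at least 50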;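 note: strain carries kanamycin resistance gene driven by streptokinase promoter and grows in 40 µg/ml kanamycin; loss of luminescence reflects streptokinase promoter inhibition or plain growth inhibition; 0% = median of DMSO wells and 100% = positive control at its reference dose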
MPTP block: mitochondrial permeability transition pore inhibitors, primary screen, biochemical, isolated mouse mitochondria, absorbance. inhibition, % at 10 µM. Ca2+ swelling absorbance, 30 min. 1.4% of 360,000 active. AID 602449, 2012;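 active = inhibition of 50% or more, scaled per plate between neutral and stimulator controls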;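 note: 0% = DMSO wells given calcium and 100% = 1 mM EGTA wells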
NR3A LBD binder: binders of NR3A ligand-binding domain, primary screen, biophysical, differential scanning fluorimetry, uHTS. Glutamate receptor ionotropic, NMDA 3A (GRIN3A) ligand-binding domain. NR3A LBD differential scanning fluorimetry, Tm shift; 0% = protein alone, 100% = glycine-bound protein. Tm shift relative to glycine control, % at 25 µM. 2.5% of 340,000 active. AID 1259313, 2017;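 active = melting temperature shift of at least 10% of the positive control shift, at one fixed dose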
CSC inhib: cancer stem cell viability inhibitors, primary screen, luminescence; cancer stem cell-like cells viability; inhibition, % at 7.5 µM; 1.1% of 300,000 active; AID 2717, 2010; in the data active = inhibition above about 75%; tested in HMLE shEcad cells
* marks the source's active call; other numbers are inactive results; · = no result given.

SMILES	Beta cell apopt	Mdm2 MdmX PPI	SKKanGAS inh	MPTP block	NR3A LBD binder	CSC inhib
CCOC(=O)N1CCN(S(=O)(=O)c2c[nH]c(C(=O)OC)c2)CC1	-3	19	1	-2	-2	5
O=C(Nc1ncc(Cc2ccc(SC(F)F)cc2)s1)c1ccccc1	9	30	82*	-1	-3	68
Cc1ccc(CSc2nnc(-c3ccc(NS(=O)(=O)c4ccccc4)cc3)o2)cc1	3	11	14	7	16*	49
CCc1cc2cc3c(cc2nc1SCC(=O)Nc1c[nH]c(=O)[nH]c1=O)OCO3	1	30	-1	1	-1	13
O=C(Nc1cccc(O)c1)c1cc(-c2cccs2)on1	1	-166	-3	0	15*	14
Cc1cccc(NC(=O)NN2CCN(C)CC2)c1C	-4	6	-14	0	2	-3
Cc1[nH][nH]c(=O)c1C(c1cc([N+](=O)[O-])ccc1O)c1c(C)[nH][nH]c1=O	1	·	-5	1	10*	6
CCOC(=O)C1(CC2CCCCO2)CCN(C(=O)Nc2cccc(SC)c2)CC1 (stereo not drawn)	2	5	-16	-1	11*	4
O=c1c(Cc2ccc(Cl)cc2)c(O)ccn1Cc1cccc(Cl)c1	1	2	-5	2	-7	26
Cc1ccccc1-c1nc(-c2ccc(NC(=O)c3cccs3)cc2)no1	15	-43	19	7	42*	2
COc1ccc(NS(=O)(=O)c2cc(NC(=O)c3ccc(F)cc3)ccc2OC)cc1	·	20	-2	2	-6	-26
S=C(NCC1COc2ccccc2O1)Nc1ccccc1 (stereo not drawn)	-2	-14	-4	3	-6	1
CCn1cc(CNC(=O)c2cc(COc3ccc(F)cc3Cl)on2)cn1	0	0	-14	-1	116*	11
CCN1CCN(C(=O)Cn2nc(C)c3sc4ccccc4c3c2=O)CC1	·	26	-4	0	0	-13
Cc1cc(Oc2ccc(Cl)cc2)nc(-c2ccccc2O)n1	-2	2	53*	5	3	2
O=C(c1cc2ccccc2oc1=O)N(Cc1ccccc1F)C1CCS(=O)(=O)C1 (stereo not drawn)	·	-13	2	-2	1	·
Cc1nc2c(-c3ccccc3)c[nH]n2c(=O)c1Cc1ccccc1	39	49	71*	0	-12	13
O=C(Nc1nnc(-c2ccccc2Cl)o1)c1ccc(S(=O)(=O)N2CCCCCC2)cc1	·	37	107*	·	-1	64
CCn1cc(C(=O)O)c(=O)c2cc(F)c(N3CCN(S(=O)(=O)c4ccc(Br)cc4)CC3)cc21	1	-3	34	·	·	0
O=C(NNc1ccc(Cl)cc1)c1sccc1Cl	7	-6	3	2	4	94*
Cc1nc2ccc(NC(=O)c3cnc(Cl)c(Cl)c3)cc2s1	-4	4	4	2	-3	5
CCCc1c(C(=O)N/N=C/c2cccs2)nnn1-c1nonc1N	0	1	3	-3	17*	3
COCC1CCN(C(=O)c2cc(COc3ccc4c(c3)CCCC4)on2)C1 (stereo not drawn)	-3	11	-10	0	-1	10
O=C(NC12CC3CC(CC(C3)C1)C2)c1ccc([N+](=O)[O-])o1	-29	39	93*	-1	1	80*
COCc1cc(=O)n2[nH]cc(-c3ccccc3)c2n1	7	7	8	1	-1	5
SMILES	Beta cell apopt	Mdm2 MdmX PPI	SKKanGAS inh	MPTP block	NR3A LBD binder	CSC inhib
Brc1cccc(OCCN2CCCCC2)c1	-2	15	-2	0	2	7
O=C(OCC(=O)N1CCN(C(=O)c2ccco2)CC1)c1cc(-c2ccccc2)nc2ccccc12	-2	-5	-3	-3	-3	-9
CCOC(=O)CSc1ncnc2c1c(-c1ccccc1)cn2-c1ccc(OC)cc1	6	8	12	0	-3	-6
Nc1cnccc1C(=O)O	-2	15	13	0	-2	7
Cc1ccc2nc(Cl)c(C#N)cc2c1	-11	1	2	-2	-1	-16
CC(=O)OCCCNc1cc(Sc2ccc(Cl)cc2)c2nonc2c1[N+](=O)[O-]	-1	·	-2	9	-3	81*
S=c1nc[nH]c2c1[nH]c1ccc(Cl)cc12	2	-22	3	5	33*	-10
COc1ccc([C@@H]2[C@@H]3C(=O)N(C(C)(C)C)C(=O)[C@@H]3[C@]3(Cc4ccccc4)C(=O)N(c4ccc(OC)cc4)C(=O)N23)cc1	-2	-1	3	0	-2	-23
O=C(NC(=S)N(CCc1ccccc1)CCc1ccccc1)c1ccco1	15	43	82*	4	-10	26
COc1cc(N/N=C(\C)c2ccc(N)cc2)nc(-c2ccccc2)n1	5	14	12	1	-20	-8
O=C(NCc1ccc(Cl)cc1)c1cccc(NC(=O)c2ccccc2)c1	11	29	8	17	-3	111*
O=C(COC(=O)c1ccc(Cl)c(S(=O)(=O)N2CCN(c3ccc(F)cc3)CC2)c1)Nc1cccc(Cl)c1	1	-11	9	26	25*	-2
COc1ccccc1CNC(=O)CCS(=O)(=O)c1ccc2c(c1)CC(C)N2C(=O)C1CC1 (stereo not drawn)	-2	14	3	-2	-1	-3
CCN(CC(=O)NCc1ccc(Cl)cc1)C(=O)COc1cccc(Cl)c1	-6	4	3	0	-2	-7
COc1ccc(NC(=O)Nc2ccc(Br)c(C)c2)cc1	-5	-34	3	36	25*	5
CCN1C(=O)C(CC(=O)Nc2ccc(F)cc2)N(CCCN2CCN(c3ccc(F)cc3)CC2)C1=S (stereo not drawn)	-3	25	4	3	0	105*
CC(NCC(=O)Nc1ccccc1C(=O)NC1CC1)c1ccco1 (stereo not drawn)	·	-9	·	-2	1	·
O=C(Nc1ccccc1C(=O)O)c1ccccc1	2	-11	-9	-2	6	7
Cc1cccn2cc(COc3ccc(-c4ccccc4)cc3)nc12	·	·	13	0	-13	·
Cc1cccc(OCCNC(=O)c2ncn[nH]2)c1	-1	0	-8	0	-1	31
O=C(CSc1nc(-c2ccc(F)cc2)cs1)NCC1CCCO1 (stereo not drawn)	-2	16	·	0	1	-6
